Reference: PubChem BioAssay (NCATS)
“And” between values parts separate entries of the source, which are not always exact repeats. Identical values can stand only once. Records with an inconclusive call do not appear. The source made the active and inactive calls. Unless noted, calls come from the whole dose curve; as a rule, active = well fitted curve in the direction sought with a large enough effect; inconclusive = small, poorly fitted or top-dose-only effect, or another doubt; inactive = no such curve, though single readings can be large; an effect the other way counts as inactive or inconclusive.

Legend:
[1] = target: Calcium and integrin-binding protein 1 (Homo sapiens) (UniProt Q99828); assay: Primary qHTS for Identification of Calcium Integrin Binding Protein 1 (CIB1) Competitor (AID 1508620);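 note: GST tagged CIB1 binding a fluorescein labelled alphaIIb integrin peptide tracer; top concentration of the series differs between compounds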
Procedure, shortened: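 CIB1-GST (1 uM final) and compound incubated 15 min at room temperature before adding FITC-alphaIIb peptide tracer (100 nM final). Competition for binding read by fluorescence polarization (ex 480, em 540) after another 15 min at room temperature.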

[2] = target: Cytochrome P450 2D6 (Homo sapiens) (UniProt P10635); assay: Cytochrome P450 family 2 subfamily D member 6 (CYP2D6) small molecule antagonists: luciferase biochemical (cell-free) qHTS assay (AID 1645840; active = well fitted curve in the direction sought with a large enough effect in the repeat runs; an effect the other way counts as inactive or inconclusive; note: nearly all actives have a fitted effect of over 55% in size; note: potency is the fitted concentration of half-maximal effect)
Procedure, shortened: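 P450-Glo CYP2D6 system: proluciferin substrate converted by enzyme to luciferin, read by luminescence proportional to activity. Enzyme-substrate mix with compound 10 min at room temperature, then NADPH regeneration 1 h before detection reagent.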

[3] = target: Cytochrome P450 2C9 (Homo sapiens) (UniProt P11712); assay: Cytochrome P450 family 2 subfamily C member 9 (CYP2C9) small molecule antagonists: luciferase biochemical (cell-free) qHTS assay (AID 1645842; active = well fitted curve in the direction sought with a large enough effect in the repeat runs; an effect the other way counts as inactive or inconclusive; note: nearly all actives have a fitted effect of over 55% in size; note: potency is the fitted concentration of half-maximal effect)
Procedure, shortened: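 P450-Glo CYP2C9 system: proluciferin substrate with enzyme in mix containing 0.4% BSA, 10 min at room temperature, then NADPH regeneration solution added and incubated 1 h at 37C. Detection reagent stopped reaction; luminescence read after 20 min as RLU.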

[4] = Primary qHTS for inhibitors of nuclear receptor binding SET domain protein 2 (NSD2) in an isogenic RCH-ACV NSD2 p.E1099K mutant (9B) (AID 1645876); note: nearly all actives have a fitted effect of over 70% in size; note: potency is the fitted concentration of half-maximal effect
[5] = Primary qHTS for inhibitors of nuclear receptor binding SET domain protein 2 (NSD2) in an RCH-ACV wild type WT cells (2C) (AID 1645877); note: nearly all actives have a fitted effect of over 70% in size; note: potency is the fitted concentration of half-maximal effect

Sequence of Cytochrome P450 2C9 (Homo sapiens) (P11712 whole entry, looked up): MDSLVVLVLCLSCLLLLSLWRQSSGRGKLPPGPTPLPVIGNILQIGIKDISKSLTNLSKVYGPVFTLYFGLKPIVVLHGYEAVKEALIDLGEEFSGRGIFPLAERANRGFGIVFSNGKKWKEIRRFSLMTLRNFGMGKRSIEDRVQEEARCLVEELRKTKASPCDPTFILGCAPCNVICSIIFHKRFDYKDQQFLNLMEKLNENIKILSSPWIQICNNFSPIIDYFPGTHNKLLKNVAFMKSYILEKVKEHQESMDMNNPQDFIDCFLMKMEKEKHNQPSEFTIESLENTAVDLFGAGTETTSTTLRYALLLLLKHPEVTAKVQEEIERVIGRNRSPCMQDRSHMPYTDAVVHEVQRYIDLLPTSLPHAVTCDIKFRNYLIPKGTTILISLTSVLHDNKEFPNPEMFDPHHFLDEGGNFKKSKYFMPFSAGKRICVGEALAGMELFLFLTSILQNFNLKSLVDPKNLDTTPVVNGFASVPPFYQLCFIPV
Sequence of Cytochrome P450 2D6 (Homo sapiens) (P10635 whole entry, looked up): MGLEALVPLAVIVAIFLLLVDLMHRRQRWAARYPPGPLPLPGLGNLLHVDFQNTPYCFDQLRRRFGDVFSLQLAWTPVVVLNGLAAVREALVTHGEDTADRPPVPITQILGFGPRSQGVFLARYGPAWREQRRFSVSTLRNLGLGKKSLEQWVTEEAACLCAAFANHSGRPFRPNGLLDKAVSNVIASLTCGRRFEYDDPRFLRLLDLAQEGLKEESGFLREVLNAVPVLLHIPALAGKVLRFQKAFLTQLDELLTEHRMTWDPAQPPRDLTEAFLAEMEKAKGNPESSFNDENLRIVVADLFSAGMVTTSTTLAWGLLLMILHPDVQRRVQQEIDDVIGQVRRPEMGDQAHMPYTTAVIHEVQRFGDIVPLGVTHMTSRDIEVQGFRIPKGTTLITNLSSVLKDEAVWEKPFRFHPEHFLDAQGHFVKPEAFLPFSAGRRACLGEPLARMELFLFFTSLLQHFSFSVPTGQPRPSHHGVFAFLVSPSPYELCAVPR
Sequence of Calcium and integrin-binding protein 1 (Homo sapiens) (Q99828 whole entry, looked up): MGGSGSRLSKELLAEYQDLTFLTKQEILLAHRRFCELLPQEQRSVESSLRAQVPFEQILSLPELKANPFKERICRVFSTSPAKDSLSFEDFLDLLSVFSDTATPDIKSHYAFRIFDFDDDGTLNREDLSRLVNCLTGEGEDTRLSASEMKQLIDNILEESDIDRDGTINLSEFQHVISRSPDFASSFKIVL

SMILES	Potency [1]	Potency [2]	Potency [3]	Potency [4]	Potency [5]
O=C(Nc1ccc(CN2CCOCC2)cc1)c1ccc(-c2cccc(Cl)c2)o1	inactive	15.1 µM (active)	19 µM (active)	16.3 µM (active)	11.5 µM (active)
CCCCC1CCC(c2nc(-c3ccncc3)no2)CC1 (stereo not given)	inactive	0.536 µM (active)	5.35 µM (active)	inactive	inactive
C[C@H]1[C@H](/C=C/c2ccc(-c3ccccc3C#N)cn2)[C@@H]2[C@@H](C)OC(=O)[C@@H]2C[C@@H]1C	inactive	inactive	inactive	14.5 µM (active)	10.3 µM (active)
O=C(NNc1nc2cc(F)ccc2n2cccc12)c1cnccn1	inactive	inactive	inactive	0.817 µM (active)	0.916 µM (active)
O=C(NC1CCN(CCCCC2(C(=O)NCC(F)(F)F)c3ccccc3-c3ccccc32)CC1)c1ccccc1-c1ccc(C(F)(F)F)cc1	inactive	1.07 µM (active)	15.1 µM (active)	2.9 µM (active)	2.9 µM (active)
C#CCOc1ccc2c(c1)c(-c1ccc(C(C)C)cc1)nc(=O)n2C(C)C	inactive	23.9 µM (active)	2.68 µM (active)	8.17 µM (active)	11.5 µM (active)
O=C(NCCO)c1cccc(-c2cc(Nc3ccc(OC(F)(F)F)cc3)ncn2)c1	inactive	23.9 µM (active)	21.3 µM (active)	18.3 µM (active)	18.3 µM (active)
c1cc(NCCc2c[nH]c3ccccc23)cc(Nc2ccncc2)c1	inactive	0.477 µM (active)	0.674 µM (active)	7.28 µM (active)	3.25 µM (active)
COC(=O)C(Cc1ccc(OCCn2c(=O)sc3cc(C(=O)c4ccccc4)ccc32)cc1)C(=O)OC	inactive	inactive	2.13 µM (active)	inactive	inactive
COc1cc(NC(=O)c2cc(C3CC3)on2)c(OC)cc1Cl	inactive	2.39 µM (active)	10.7 µM (active)	inactive	inactive
CNC(=O)[C@@H](c1ccccc1)N1CCc2cc(OC)c(OC)cc2[C@@H]1CCc1ccc(C(F)(F)F)cc1	inactive	4.77 µM (active)	6.74 µM (active)	23 µM (active)	16.3 µM (active)
CN1CCC(NC(=O)c2cc(-c3c(O)cc(O)cc3Oc3ccc([N+](=O)[O-])cc3)on2)CC1	inactive	inactive	12 µM (active)	0.23 µM (active)	0.23 µM (active)
COc1ccc(C(=O)Nc2c(Cl)cncc2Cl)cc1OC1CCCC1	inactive	inactive	6.74 µM (active)	inactive	inactive
COCC(=O)NC/C=C/c1ccc2ncnc(Nc3ccc(Oc4ccc(C)nc4)c(C)c3)c2c1	inactive	10.7 µM (active)	8.49 µM (active)	20.5 µM (active)	16.3 µM (active)
Fc1ccc(-n2cc(CCCCN3CCC4(CC3)OCc3ccccc34)c3ccccc32)cc1	inactive	0.601 µM (active)	2.39 µM (active)	7.28 µM (active)	6.49 µM (active)
Cc1c(NC(=O)OCC2COCCN2)cn2ncnc(Nc3ccc4c(cnn4Cc4cccc(F)c4)c3)c12 (stereo not given)	inactive	21.3 µM (active)	19 µM (active)	14.5 µM (active) and 18.6 µM (active)	16.3 µM (active) and 16.6 µM (active)
O=C(NS(=O)(=O)c1ccc(Br)s1)c1ccc(Cl)cc1Cl	inactive	inactive	2.68 µM (active)	10.3 µM (active)	9.16 µM (active)
Cc1ccc(F)cc1S(=O)(=O)N[C@@H]1CCN(Cc2ccc(OC(C)C)cc2)C1	inactive	0.0169 µM (active)	6.01 µM (active)	16.3 µM (active)	18.3 µM (active)
COc1cc(N2CCC(N)CC2)ccc1Nc1ncc(Cl)c(-c2c[nH]c3ccccc23)n1	inactive	21.3 µM (active)	3.01 µM (active)	1.45 µM (active) and 1.66 µM (active)	1.63 µM (active) and 2.35 µM (active)
O=C(CCl)Nc1cccc(NC2=NS(=O)(=O)c3ccccc32)c1	inactive	inactive	15.1 µM (active)	9.34 µM (active)	6.61 µM (active)
COc1ccc(Cl)c(Nc2ncnc3cc(OCC4CCN(C)CC4)c(OC)cc23)c1	inactive	inactive	inactive	13.2 µM (active)	13.2 µM (active)
COc1cc(CCc2cc(NC(=O)c3ccc(N4CC(C)NC(C)C4)cc3)n[nH]2)cc(OC)c1 (stereo not given)	inactive	12 µM (active)	inactive	9.16 µM (active)	10.3 µM (active)
CC(C)S(=O)(=O)c1ccc2nccc(Nc3ccc4scnc4c3)c2c1	inactive	10.7 µM (active)	6.74 µM (active)	9.34 µM (active)	10.5 µM (active)

SMILES	Potency [1]	Potency [2]	Potency [3]	Potency [4]	Potency [5]
O=C(c1ccccn1)N(Cc1cccs1)C1(C(=O)NC2CCCCC2)CCCCC1	inactive	inactive	9.52 µM (active)	inactive	inactive
CNc1cc2[nH]c(=O)n(-c3ccc(NC(=O)NS(=O)(=O)c4ccc(Cl)s4)cc3)c(=O)c2cc1F	inactive	inactive	inactive	inactive	inactive
O=C(NCCCCN1CCN(c2cccc(Cl)c2Cl)CC1)c1cc2ccccc2s1	inactive	0.301 µM (active)	3.79 µM (active)	20.5 µM (active)	23 µM (active)
Nc1ncnc2c1c(-c1ccc(Oc3ccccc3)cc1)nn2[C@@H]1CCCNC1	inactive	15.1 µM (active)	inactive	1.63 µM (active)	2.3 µM (active)
N#CC(CCCN1CCN(/N=C/c2cccnc2)CC1)(c1ccccc1)c1ccccc1	inactive	0.849 µM (active)	7.56 µM (active)	inactive	inactive
COc1c(C)cnc(Cn2cc(C#CCC(C)(C)O)c3c(Cl)nc(N)nc32)c1C	inactive	inactive	2.39 µM (active)	0.129 µM (active)	0.145 µM (active)
COC(=O)N1CCC(n2ncc3c(N4CCOCC4)nc(-c4ccc(NC(=O)NC5CC5)cc4)nc32)CC1	inactive	16.9 µM (active)	3.38 µM (active)	0.0817 µM (active)	0.115 µM (active)
COC(C)(C)CCn1nc(Nc2c(C)cccc2C)c2cnc(Nc3ccc(OCCN4CCCC4)c(F)c3)nc21	inactive	15.1 µM (active)	6.01 µM (active)	103 nM (active) and 263 nM (active)	163 nM (active) and 468 nM (active)
COc1ccccc1N1CCN(CC(C(=O)NC(C)(C)C)c2ccccc2)CC1 (stereo not given)	inactive	1.69 µM (active)	12 µM (active)	inactive	inactive
COc1cc(OC)c2c(=O)[nH]c(-c3cc(C)c(OCCO)c(C)c3)nc2c1	inactive	inactive	12 µM (active) and 10.7 µM (active)	12.9 µM (active) and 14.8 µM (active)	10.3 µM (active) and 11.8 µM (active)
Cn1ncnc1[C@@H]1c2n[nH]c(=O)c3cc(F)cc(c23)N[C@H]1c1ccc(F)cc1	inactive	inactive	inactive	20.5 µM (active)	9.16 µM (active)
CC(=O)N1CCN(CCOc2ccc(C3CCN(C4=Nn5c(nnc5C(F)(F)F)CC4)CC3)cc2)CC1	inactive	inactive	12 µM (active)	5.15 µM (active)	6.49 µM (active)
O=C(Nc1ccc(Cl)cc1)c1ccccc1NCc1ccncc1	inactive	0.169 µM (active)	0.0379 µM (active)	10.3 µM (active)	18.3 µM (active)
NC(=O)N1CCC(CC(=O)N2CCC(C3c4ncc(Br)cc4CCc4cc(Cl)cc(Br)c43)CC2)CC1 (stereo not given)	inactive	16.9 µM (active)	12 µM (active)	7.28 µM (active)	6.49 µM (active)
O=C(Nc1ccc(C(O)(C(F)(F)F)C(F)(F)F)cc1)c1ccc(C(F)(F)F)cc1	inactive	19 µM (active)	10.7 µM (active)	5.78 µM (active)	5.78 µM (active)
Oc1ccc(-c2cnc3ccc(NCc4ccco4)nn23)cc1	inactive	1.69 µM (active)	0.756 µM (active)	1.83 µM (active)	1.83 µM (active)
NS(=O)(=O)Nc1ncnc(OCCOc2ncc(Br)cn2)c1-c1ccc(Br)cc1	inactive	inactive	4.77 µM (active)	16.3 µM (active)	11.5 µM (active)
NCC1CCN(c2nccc(-c3ccc4ccccc4c3)n2)CC1	inactive	9.52 µM (active)	0.849 µM (active)	1.86 µM (active)	1.18 µM (active)
O=C(NCCCn1ccnc1)c1cc(-c2ccco2)on1	inactive	8.49 µM (active)	9.52 µM (active)	14.5 µM (active)	10.3 µM (active)
CCOC(=O)c1cnn(-c2ccccc2)c1NC(=O)c1cc2nc(-c3ccco3)cc(C(F)(F)Cl)n2n1	inactive	inactive	3.38 µM (active)	inactive	inactive
Cc1cc(N2CCOCC2)ccc1Nc1nc(NC2CCCCC2)c2[nH]cnc2n1	inactive	inactive	13.5 µM (active)	1.29 µM (active)	8.33 µM (active)
COc1ccc(NC(=O)c2ccc(-c3ccc(-c4nnc(C)o4)cc3C)cc2)cc1N1CCN(C)CC1	inactive	30.1 µM (active)	19 µM (active)	20.5 µM (active)	10.3 µM (active)
O=C(NC1(c2ccccc2)CC1)c1c(CN2CCC(N3CCCCC3)CC2)c(-c2cccc(C(F)(F)F)c2)nc2cc(Br)ccc12	inactive	4.77 µM (active)	23.9 µM (active)	12.9 µM (active)	10.3 µM (active)
